Laboratory results: PubChem BioAssay
Activity calls are given as the source filed them. Unless noted, no rule for the calls is given here.

Tests used:
[1] = compound effects on lung adenocarcinoma cell viability – A549, calcein-AM fluorescence, 48 h, basal, profiling panel (AID 1162); conditions: higher = more signal; also: test concentration not given here
[2] = compound effects on differentiated 3T3-L1 adipocyte viability – cell-based, 3T3-L1 adipocytes, calcein-AM fluorescence, 48 h, basal, profiling panel (AID 1163); conditions: 3T3-L1 adipocytes viability, higher = more signal; also: test concentration not given here
[3] = compound effects on hepatocellular carcinoma cell viability – HepG2, calcein-AM fluorescence, 48 h, basal, profiling panel (AID 1164); conditions: higher = more signal; also: test concentration not given here
[4] = compound effects on multiple myeloma cell viability – MM1S, calcein-AM fluorescence, 48 h, basal, profiling panel (AID 1165); conditions: higher = more signal; also: test concentration not given here
[5] = calcein-AM signal in unstimulated myeloma cells – cell-based, calcein-AM fluorescence, 48 h, PK04 Diversity Set, profiling panel (AID 1166); conditions: RPMI8226 myeloma viability, higher = more signal;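 also: cells grown under basal conditions without added stimulus; test concentration not given here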
[6] = JC-1 mitochondrial signal, unstimulated HepG2 cells – cell-based, JC-1 fluorescence, 24 h, 100 nL compound, profiling panel (AID 1167); conditions: HepG2 mitochondrial potential, higher = more signal; also: test concentration not given here
[7] = JC-1 mitochondrial signal, unstimulated adipocytes – cell-based, JC-1 fluorescence, 3T3-L1 adipocytes, 24 h, 100 nL compound, profiling panel (AID 1168); conditions: JC-1 mitochondrial fluorescence, higher = more signal, called active from +8 up or from −8 down; also: test concentration not given here
[8] = JC-1 mitochondrial signal, unstimulated myeloma cells – cell-based, JC-1 fluorescence, RPMI8226, 24 h, 100 nL compound, profiling panel (AID 1169); conditions: JC-1 mitochondrial potential fluorescence, higher = more signal; also: test concentration not given here
[9] = JC-1 mitochondrial signal, unstimulated MM1S myeloma – cell-based, JC-1 fluorescence, 24 h, 100 nL compound, profiling panel (AID 1170); conditions: MM1S mitochondrial potential, higher = more signal; also: test concentration not given here
[10] = resazurin metabolic signal in A549 cells – cell-based, resazurin fluorescence, 24 h, PK04 Diversity Set, profiling panel (AID 1171); conditions: A549 viability, higher = more signal, called active from +8 up or from −8 down; also: test concentration not given here
[11] = resazurin metabolic signal in HepG2 cells – cell-based, resazurin fluorescence, 24 h, PK04 Diversity Set, profiling panel (AID 1172); conditions: HepG2 viability, higher = more signal; also: test concentration not given here
[12] = budding yeast growth changes without added modifier – OD600, strain BY4716, 24 h, basal condition, primary screen (AID 1173); conditions: S. cerevisiae BY4716 growth, OD600, 24 h; higher = more signal, called active from +8 up or from −8 down
[13] = viability profiling in MM1S myeloma cells – cell-based, resazurin fluorescence, basal, 24 h, PK04 Diversity Set, profiling panel (AID 1174); conditions: higher = more signal, called active from +8 up or from −8 down; also: test concentration not given here
[14] = target: Dihydroorotate dehydrogenase (quinone), mitochondrial (Plasmodium falciparum (isolate 3D7)) (UniProt Q08210); assay: inhibition of P. falciparum DHODH – biochemical, C-terminal His tag, absorbance 600 nm, primary screen (AID 1175); conditions: PfDHODH enzyme, DCIP absorbance 600 nm; higher = more signal, called active from +8 up or from −8 down;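 also: recombinant parasite enzyme with a five histidine tag at its C terminus; test concentration not given here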
[15] = inhibition of PAO1 biofilm formation – strain PAO1, LB-PBS medium, absorbance 600 nm, primary screen (AID 1176); also: test concentration not given here; conditions: P. aeruginosa PAO1 growth/biofilm, A600, 12 h; higher = more signal
[16] = growth modulation of vineyard yeast isolate – strain RM11-1a, OD600, basal, 24 h, primary screen (AID 1177);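 also: cultures grown under basal conditions with no added stressor; test concentration not given here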; conditions: S. cerevisiae RM11-1a growth, OD600, 24 h; higher = more signal, called active from +8 up or from −8 down
[17] = growth of efflux-deficient E. coli DRC39 – strain DRC39, OD650, 24 h, E. coli filamentation inducers, primary screen (AID 1178);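 also: growth measured as culture turbidity by optical density at 650 nm; test concentration not given here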; conditions: E. coli DRC39 acrAB, higher = more signal, called active from +8 up or from −8 down
[18] = growth of efflux-deficient E. coli DRC39 – strain DRC39, OD650, 48 h, E. coli filamentation inducers, primary screen (AID 1179);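 also: screen aims at cell division blockers that make cells filament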; conditions: E. coli DRC39 delta-acrAB growth, higher = more signal, called active from +8 up or from −8 down
[19] = viability profiling in RPMI8226 myeloma cells – cell-based, resazurin fluorescence, basal, 24 h, PK04 Diversity Set, profiling panel (AID 1180); conditions: higher = more signal;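 also: RPMI8826 multiple myeloma cell line at 5000 cells per well; test concentration not given here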
[20] = target: E3 ubiquitin-protein ligase XIAP (Homo sapiens) (UniProt P98170); assay: small molecules binding XIAP protein – biophysical, small-molecule microarray, fluorescence 635 nm, primary screen (AID 1181); conditions: higher = more signal;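 also: score merges 667 nm emission and signal to noise over triplicate slides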
E3 ubiquitin-protein ligase XIAP (Homo sapiens), sequence (P98170 whole entry, looked up): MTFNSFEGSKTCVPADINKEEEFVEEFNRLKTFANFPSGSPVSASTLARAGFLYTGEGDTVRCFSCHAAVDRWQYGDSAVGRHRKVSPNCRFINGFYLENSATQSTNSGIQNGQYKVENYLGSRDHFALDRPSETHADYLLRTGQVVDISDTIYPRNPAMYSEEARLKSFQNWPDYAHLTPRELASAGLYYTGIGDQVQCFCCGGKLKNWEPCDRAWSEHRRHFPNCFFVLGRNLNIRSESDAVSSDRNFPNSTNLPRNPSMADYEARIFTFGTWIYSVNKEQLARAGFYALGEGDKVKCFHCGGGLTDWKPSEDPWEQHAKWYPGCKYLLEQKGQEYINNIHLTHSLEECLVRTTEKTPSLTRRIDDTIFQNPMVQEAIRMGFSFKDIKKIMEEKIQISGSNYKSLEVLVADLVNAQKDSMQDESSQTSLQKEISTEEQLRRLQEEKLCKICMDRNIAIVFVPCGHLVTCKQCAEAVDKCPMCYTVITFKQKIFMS

Dihydroorotate dehydrogenase (quinone), mitochondrial (Plasmodium falciparum (isolate 3D7)), sequence (Q08210 whole entry, looked up): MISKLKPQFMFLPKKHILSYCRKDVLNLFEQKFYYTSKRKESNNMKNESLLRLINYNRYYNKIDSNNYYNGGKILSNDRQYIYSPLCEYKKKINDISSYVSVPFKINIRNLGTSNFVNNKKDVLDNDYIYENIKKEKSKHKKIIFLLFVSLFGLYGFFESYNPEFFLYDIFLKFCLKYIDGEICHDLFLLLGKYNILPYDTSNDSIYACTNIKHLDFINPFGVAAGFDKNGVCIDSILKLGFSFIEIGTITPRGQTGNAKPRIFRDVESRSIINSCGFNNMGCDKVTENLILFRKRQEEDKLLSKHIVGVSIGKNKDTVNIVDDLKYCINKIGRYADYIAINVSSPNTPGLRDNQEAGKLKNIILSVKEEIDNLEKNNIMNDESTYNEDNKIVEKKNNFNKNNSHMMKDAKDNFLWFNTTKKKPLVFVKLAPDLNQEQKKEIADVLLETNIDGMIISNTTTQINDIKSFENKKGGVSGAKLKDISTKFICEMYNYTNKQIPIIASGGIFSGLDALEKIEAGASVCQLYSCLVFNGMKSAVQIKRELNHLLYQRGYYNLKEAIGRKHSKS

SMILES	z-score [1]	z-score [2]	z-score [3]	z-score [4]	z-score [5]	z-score [6]	z-score [7]	z-score [8]	z-score [9]	z-score [10]	z-score [11]	z-score [12]	z-score [13]	composite z-score [14]	z-score [15]	z-score [16]	z-score [17]	z-score [18]	z-score [19]	composite z-score [20]
O=c1cccc(-c2cccc3ccccc23)o1	-1.07	-0.893	0.0962	-1.09	-1.84	0.113	1.05 (inactive)	0.608	-1.07	0.058 (inactive)	-0.0368	-14.1 (active)	-0.0171 (inactive)	-2.39 (inactive)	0.794 (inactive)	-1.95 (inactive)	-0.0645 (inactive)	-0.0042 (inactive)	0.024	0.126
CC(C)CNC(=O)[C@@]1(C)c2ccccc2C(=O)N(C(C)C)[C@H]1c1ccc(CO)cc1	-0.238	-0.511	-0.178	0.0151	-0.847	-0.372	-0.638 (inactive)	0.809	-0.481	-0.0586 (inactive)	-0.174	-0.128 (inactive)	-0.434 (inactive)	-0.449 (inactive)	-0.273 (inactive)	-0.207 (inactive)	-0.314 (inactive)	-0.049 (inactive)	-0.434	-0.135
C=CCN1C(=O)[C@]2(Cc3ccccc31)N=C(c1ccc(OCCCO)cc1)O[C@@H]2c1ccccc1	-0.686	-0.201	-0.377	-0.9	-3.41	-0.844	1.83 (inactive)	-1.11	-0.672	-2.13 (inactive)	-1.05	-2.22 (inactive)	-1.48 (inactive)	-0.699 (inactive)	0.134 (inactive)	0.821 (inactive)	-1.3 (inactive)	-0.802 (inactive)	-1.33	-0.0062
CC(C)C(=C=CC[C@H](O)c1ccccc1OCCO)CCO	-0.417	-1.06	-0.07	-0.256	-1.56	-0.926	-0.318 (inactive)	-0.424	-0.305	-0.245 (inactive)	-0.457	-1.39 (inactive)	-0.0976 (inactive)	-0.757 (inactive)	1.17 (inactive)	0.0589 (inactive)	-0.235 (inactive)	-0.153 (inactive)	0.217	-0.23
COc1ccc([Si](C)(C)[C@@H]2[C@@H](CC(=O)N3Cc4ccccc4C[C@H]3CO)O[C@]3(C(=O)N(Cc4cccc(N5C(=O)COc6ccccc65)c4)c4ccccc43)[C@H]2C)cc1	0.196	1.34	0.553	-0.296	-1.47	0.411	1.52 (inactive)	-1.17	-0.974	-0.751 (inactive)	0.645	-1.17 (inactive)	-1.84 (inactive)	-1.32 (inactive)	1.92 (inactive)	1.39 (inactive)	1.53 (inactive)	1.53 (inactive)	-0.748	0.188
CCCCC(=C=CC[C@H](O)c1ccccc1OCCO)C[C@H](O)c1cc(Cl)cc(Cl)c1O	0.441	-0.0739	0.105	-3.29	-2.59	-0.605	0.201 (inactive)	-0.655	-1.13	0.135 (inactive)	-0.268	-4.13 (inactive)	-0.392 (inactive)	-1.69 (inactive)	0.33 (inactive)	0.31 (inactive)	0.504 (inactive)	0.32 (inactive)	-0.45	-0.138
O=C(NCC(O)CO)[C@@]1(Cc2ccccc2)COC(c2ccc(OCCCO)cc2)=N1 (stereo not given in full)	-0.0736	-0.183	-0.283	-0.467	-0.164	-0.201	-0.817 (inactive)	-0.805	-0.89	-0.0991 (inactive)	0.55	-0.339 (inactive)	-0.322 (inactive)	-0.815 (inactive)	0.385 (inactive)	0.0962 (inactive)	0.187 (inactive)	0.276 (inactive)	0.0244	-0.135
C=C(C(=O)CC[C@@H](OC(=O)c1cccnc1)c1ccc(CO)o1)C(C)C	-0.628	0.153	-0.545	-1.06	-0.56	-1.3	0.0907 (inactive)	0.283	0.48	-0.297 (inactive)	0.158	-0.708 (inactive)	0.285 (inactive)	-0.0661 (inactive)	0.437 (inactive)	0.113 (inactive)	-0.391 (inactive)	-0.562 (inactive)	0.594	0.396
C=CC[C@]1(C(=O)NCCN2CCOCC2)N=C(c2ccc(OCCCO)cc2)O[C@H]1c1ccccc1N=[N+]=[N-]	0.0657	0.572	0.353	-1.05	-0.766	1.03	1.98 (inactive)	-0.701	0.472	0.0624 (inactive)	-0.153	-1.51 (inactive)	0.0032 (inactive)	0.918 (inactive)	-0.251 (inactive)	0.393 (inactive)	2.29 (inactive)	0.746 (inactive)	-0.414	0.113
